According to PubChem BioAssay:
The source made the active and inactive calls. Unless noted, the rule behind the calls is not given here.

Assays:
[1] = HepG2 liver cancer cell viability effects, profiling panel, resazurin fluorescence, 24 h, PK04 Diversity Set (AID 1172); conditions: higher = more signal; note: test concentration not given here
[2] = basal S. cerevisiae growth modulation, no modifier, primary screen, OD600, strain BY4716, 24 h, basal condition (AID 1173); conditions: OD600, 24 h, higher = more signal, called active from +8 up or from −8 down
[3] = MM1S myeloma cell viability, profiling panel, resazurin fluorescence, basal, 24 h, PK04 Diversity Set (AID 1174); conditions: higher = more signal, called active from +8 up or from −8 down;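 note: MM1S multiple myeloma cell line; test concentration not given here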
[4] = target: Dihydroorotate dehydrogenase (quinone), mitochondrial (Plasmodium falciparum (isolate 3D7)) (UniProt Q08210); experiment: PfDHODH enzyme inhibitors, primary screen, biochemical, C-terminal His tag, absorbance 600 nm (AID 1175); conditions: DCIP absorbance 600 nm, higher = more signal, called active from +8 up or from −8 down;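 note: recombinant parasite enzyme with a five histidine tag at its C terminus; test concentration not given here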
Dihydroorotate dehydrogenase (quinone), mitochondrial (Plasmodium falciparum (isolate 3D7)), sequence (Q08210 whole entry, looked up): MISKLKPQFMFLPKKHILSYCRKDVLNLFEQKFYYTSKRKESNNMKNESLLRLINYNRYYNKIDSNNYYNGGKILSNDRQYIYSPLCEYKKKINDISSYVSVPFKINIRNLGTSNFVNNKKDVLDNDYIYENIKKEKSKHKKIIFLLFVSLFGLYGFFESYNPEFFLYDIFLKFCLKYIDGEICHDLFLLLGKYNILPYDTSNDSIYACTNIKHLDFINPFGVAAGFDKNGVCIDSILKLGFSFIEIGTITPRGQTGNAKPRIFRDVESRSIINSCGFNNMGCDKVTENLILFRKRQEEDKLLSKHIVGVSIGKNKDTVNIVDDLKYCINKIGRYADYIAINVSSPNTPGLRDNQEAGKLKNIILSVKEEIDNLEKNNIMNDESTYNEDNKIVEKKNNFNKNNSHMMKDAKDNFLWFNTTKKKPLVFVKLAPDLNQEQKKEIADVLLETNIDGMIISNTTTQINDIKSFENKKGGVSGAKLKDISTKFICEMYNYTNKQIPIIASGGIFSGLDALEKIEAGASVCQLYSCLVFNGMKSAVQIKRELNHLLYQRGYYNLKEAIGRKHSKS

[5] = P. aeruginosa biofilm formation inhibitors, primary screen, strain PAO1, LB-PBS medium, absorbance 600 nm (AID 1176); note: test concentration not given here; conditions: P. aeruginosa PAO1 growth/biofilm, A600, 12 h; higher = more signal
[6] = S. cerevisiae RM11-1a growth modifiers, primary screen, strain RM11-1a, OD600, basal, 24 h (AID 1177); conditions: OD600, 24 h, higher = more signal, called active from +8 up or from −8 down;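 note: cultures grown under basal conditions with no added stressor; test concentration not given here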
[7] = E. coli acrAB mutant growth effects, primary screen, E. coli filamentation inducers, strain DRC39, OD650, 24 h (AID 1178); conditions: higher = more signal, called active from +8 up or from −8 down;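 note: growth measured as culture turbidity by optical density at 650 nm; test concentration not given here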
[8] = E. coli acrAB mutant growth effects, primary screen, E. coli filamentation inducers, strain DRC39, OD650, 48 h (AID 1179);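 note: screen aims at cell division blockers that make cells filament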; conditions: E. coli DRC39 delta-acrAB growth, higher = more signal, called active from +8 up or from −8 down
[9] = RPMI8226 myeloma cell viability, profiling panel, resazurin fluorescence, basal, 24 h, PK04 Diversity Set (AID 1180); conditions: higher = more signal;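 note: RPMI8826 multiple myeloma cell line at 5000 cells per well; test concentration not given here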
[10] = target: E3 ubiquitin-protein ligase XIAP (Homo sapiens) (UniProt P98170); experiment: XIAP binders, primary screen, biophysical, small-molecule microarray, fluorescence 635 nm (AID 1181); conditions: small-molecule microarray binding, higher = more signal;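 note: score merges 667 nm emission and signal to noise over triplicate slides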
E3 ubiquitin-protein ligase XIAP (Homo sapiens), sequence (P98170 whole entry, looked up): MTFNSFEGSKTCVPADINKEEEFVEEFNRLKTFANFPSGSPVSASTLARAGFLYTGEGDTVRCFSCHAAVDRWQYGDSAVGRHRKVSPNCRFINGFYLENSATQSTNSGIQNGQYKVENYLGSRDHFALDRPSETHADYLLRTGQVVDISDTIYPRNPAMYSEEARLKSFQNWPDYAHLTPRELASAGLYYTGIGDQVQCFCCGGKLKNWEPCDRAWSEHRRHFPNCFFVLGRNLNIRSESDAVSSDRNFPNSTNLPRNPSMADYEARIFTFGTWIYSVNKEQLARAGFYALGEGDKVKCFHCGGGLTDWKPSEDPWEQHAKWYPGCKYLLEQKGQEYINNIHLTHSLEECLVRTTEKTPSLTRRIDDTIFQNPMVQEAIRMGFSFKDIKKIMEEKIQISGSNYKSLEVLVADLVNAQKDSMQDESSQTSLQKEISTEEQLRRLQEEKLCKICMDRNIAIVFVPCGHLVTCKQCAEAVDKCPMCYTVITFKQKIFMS

| Structure (SMILES) | z-score [1] | z-score [2] | z-score [3] | composite z-score [4] | z-score [5] | z-score [6] | z-score [7] | z-score [8] | z-score [9] | composite z-score [10] |
| --- | --- | --- | --- | --- | --- | --- | --- | --- | --- | --- |
| O=C1c2ccccc2[C@](Cc2ccccc2I)(C(=O)NCCN2CCOCC2)[C@H](c2ccc(CO)cc2)N1Cc1ccccc1 | -0.462 | -0.915 (inactive) | 0.068 (inactive) | 0.215 (inactive) | 0.186 (inactive) | 0.233 (inactive) | -0.256 (inactive) | -0.0438 (inactive) | -0.713 | 0.0904 |
| CC(=O)NCCCC[C@@H]1NC(=O)[C@@H]2C[C@H](C(=O)O)[C@H](c3ccc(O)cc3)N2C1=O | -0.253 | 0.929 (inactive) | 0.699 (inactive) | 0.435 (inactive) | -0.819 (inactive) | 0.88 (inactive) | 0.0763 (inactive) | -0.301 (inactive) | 0.517 | -0.0796 |
| O=C1OCC=C[C@H]2OC34C=CCN(Cn5nnc6ccccc65)C(=O)[C@H]3N(CCCCCCO)C(=O)[C@@H]4[C@@H]12 (stereo not given in full) | -0.214 | -0.344 (inactive) | 0.0473 (inactive) | -1.32 (inactive) | 0.481 (inactive) | -0.91 (inactive) | 0.239 (inactive) | 0.163 (inactive) | -0.134 | 0.233 |
| CC(CO)N1C(=O)[C@@H]2C3C(=O)OCCC/C=C\[C@H]3OC23C=CCN(Cn2nnc4ccccc42)C(=O)[C@@H]13 (stereo not given in full) | 0.256 | -0.159 (inactive) | 0.595 (inactive) | -2.72 (inactive) | 0.205 (inactive) | 0.549 (inactive) | 0.935 (inactive) | 0.829 (inactive) | 0.605 | 0.0511 |
| Cc1ccc(C(C)CC(O)C2C=CC3C(=O)N(c4ccccc4)C(=O)C3N2Nc2ccc(C(C)C)cc2)o1 (stereo not given) | -1.32 | 0.123 (inactive) | -0.905 (inactive) | 0.824 (inactive) | 1.5 (inactive) | 0.685 (inactive) | -0.751 (inactive) | -0.682 (inactive) | -1.03 | -0.0238 |
| Cc1ccc(S[C@]2(C(=O)NCC(C)C)CC(=O)N(Cc3ccccc3Cl)[C@@H]2c2ccc(CO)cc2I)cc1 | 0.0825 | -1.61 (inactive) | -1.68 (inactive) | -0.0436 (inactive) | 0.82 (inactive) | -1.33 (inactive) | -0.0158 (inactive) | 0.0686 (inactive) | -2.44 | -0.152 |
| C=CCOC(=O)[C@H]1[C@@H]2C(=O)O[C@@H](c3ccccc3)[C@@H](c3ccccc3)N2[C@@H](c2ccc(OCCOC(=O)[C@H]3C[C@H]4C(=O)N[C@@H](CCCC[N+](C)(C)C)C(=O)N4[C@H]3c3cccc(OCCO)c3)cc2)[C@]12C(=O)Nc1ccc(I)cc12 | -0.346 | 1.44 (inactive) | -0.0145 (inactive) | -2.44 (inactive) | 4.03 (inactive) | 2.44 (inactive) | 0.186 (inactive) | 0.57 (inactive) | 0.208 | -0.0373 |
| C=C[C@@H](C)[C@H](OC(=O)Nc1ccc(SC)cc1)c1ccc(OCCO)cc1 | 0.571 | -3.42 (inactive) | -0.0261 (inactive) | -1.16 (inactive) | 0.638 (inactive) | 0.0728 (inactive) | -0.217 (inactive) | 0.511 (inactive) | 0.152 | -0.111 |
| CCOC(=O)[C@H]1C/C=C/C[C@H](C(=O)OCC)C(=O)O[C@H]2[C@@H](OC)O[C@H](CO)[C@@H](OC(=O)CCc3ccccc3)[C@@H]2OC1=O | -0.144 | -1.08 (inactive) | 0.204 (inactive) | -0.915 (inactive) | 0.759 (inactive) | -0.143 (inactive) | 0.735 (inactive) | 0.558 (inactive) | 0.116 | 0.023 |
| CCCN1C(=O)[C@]2(Cc3ccccc3)N=C(c3ccc(OCCCO)cc3)O[C@@H]2c2ccccc21 | 0.734 | -1.94 (inactive) | -0.753 (inactive) | -0.42 (inactive) | -0.0963 (inactive) | 0.931 (inactive) | 0.94 (inactive) | 0.718 (inactive) | -1.13 | 0.108 |
| COc1ccc(CCNC(=O)[C@@]2(Sc3ccc(C)cc3)CC(=O)N(Cc3cc(C(F)(F)F)cc(C(F)(F)F)c3)[C@@H]2c2ccc(CO)cc2I)cc1 | 0.872 | -3.6 (inactive) | -2.46 (inactive) | -0.988 (inactive) | 0.723 (inactive) | -1.33 (inactive) | 0.232 (inactive) | 0.214 (inactive) | -1.61 | -0.291 |
| Cc1c(NC(=O)/C(C#N)=C/C=C/c2ccccc2[N+](=O)[O-])c(=O)n(-c2ccccc2)n1C | -1.25 | -0.0708 (inactive) | -0.729 (inactive) | 0.512 (inactive) | -0.6 (inactive) | -0.061 (inactive) | 1.06 (inactive) | -0.241 (inactive) | -1.73 | -0.0172 |
